The full ranking holds about 16,000 sequences; the median of “rpm ratio (pull-down/input)” is about 0.94, and the highest 2% start at about 1.7. For the sample, the highest values were picked, then their nearest neighbours and some sequences at random.
Molecular target: T1, MBP-FoxP1dN (Mus musculus, UniProt P58462 326-579)
T1 sequence: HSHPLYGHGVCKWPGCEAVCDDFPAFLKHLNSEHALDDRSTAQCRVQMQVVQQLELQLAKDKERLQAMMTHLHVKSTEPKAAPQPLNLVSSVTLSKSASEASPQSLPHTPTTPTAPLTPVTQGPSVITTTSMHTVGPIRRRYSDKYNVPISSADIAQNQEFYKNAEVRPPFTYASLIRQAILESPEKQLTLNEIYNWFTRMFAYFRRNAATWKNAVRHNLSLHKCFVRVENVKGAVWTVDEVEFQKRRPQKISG
Test: PD-seq (MBP pull-down with sequencing); 20 mM Tris-HCl pH 7.5, 100 mM NaCl, 1.5 mM MgCl2, 0.4 uM protein, 0.1 uM dsDNA library, 30 min, room temperature, amylose pull-down; high values mean tight binding
Conditions: protein: recombinant; tags: His6-MBP; chain copies: 2; dsDNA, one strand shown
Summary of the method: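 Binding is the reads-per-million enrichment of pull-down relative to input, pooled across replicates. For this, 0.4 µM His6-MBP-tagged mouse FoxP3 or FoxP1 fragment lacking the N-terminus, made in E. coli, was incubated with 0.1 µM Klenow-filled double-stranded degenerate DNA library for 30 min at room temperature in Tris pH 7.5 buffer with NaCl and MgCl2. Complexes bound to amylose resin were washed three times before proteinase K released the DNA for PCR barcoding and Illumina sequencing.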

Question: “GATGATTGTTCTCCCAGCTGATGAATTGATGTTATCGAGTAAACAAATTTTCCTAATCTTTCTGTTCAAGCGCCATCTAC” was tested. Which binding signal did it give?
Answer: 2.17 RPM ratio (pull-down/input)

Question: “GATGATTGTTCTCCCAGCTGATGAATTCGCTTAATCGAGTAAACAAATTTTCCTAATCTTTCTGTTCAAGCGCCATCTAC” was tested. Which binding signal did it give?
Answer: 0.936 RPM ratio (pull-down/input)

Question: With “GATGATTGTTCTCCCAGCTGATGAATTAGTGCGTTCGAGTAAACAAATTTTCCTAATCTTTCTGTTCAAGCGCCATCTAC” as the sequence, how does the binding signal read?
Answer: 1.1 RPM ratio (pull-down/input)

Question: Which binding signal does the source give for “GATGATTGTTCTCCCAGCTGATGAATTTCACTGGTCGAGTAAACAAATTTTCCTAATCTTTCTGTTCAAGCGCCATCTAC” here?
Answer: 0.806 RPM ratio (pull-down/input)

Question: “GATGATTGTTCTCCCAGCTGATGAATTTATTACCTCGAGTAAACAAATTTTCCTAATCTTTCTGTTCAAGCGCCATCTAC” was tested. Which binding signal did it give?
Answer: 1.2 RPM ratio (pull-down/input)

Question: With “GATGATTGTTCTCCCAGCTGATGAATTGTGTATATCGAGTAAACAAATTTTCCTAATCTTTCTGTTCAAGCGCCATCTAC” as the sequence, how does the binding signal read?
Answer: 1.9 RPM ratio (pull-down/input)

Question: With “GATGATTGTTCTCCCAGCTGATGAATTCACCTACTCGAGTAAACAAATTTTCCTAATCTTTCTGTTCAAGCGCCATCTAC” as the sequence, how does the binding signal read?
Answer: 0.921 RPM ratio (pull-down/input)

Question: Which binding signal does the source give for “GATGATTGTTCTCCCAGCTGATGAATTTTCTAGCTCGAGTAAACAAATTTTCCTAATCTTTCTGTTCAAGCGCCATCTAC” here?
Answer: 0.887 RPM ratio (pull-down/input)

Question: Which binding signal does the source give for “GATGATTGTTCTCCCAGCTGATGAATTGTGTTGGTCGAGTAAACAAATTTTCCTAATCTTTCTGTTCAAGCGCCATCTAC” here?
Answer: 1.92 RPM ratio (pull-down/input)

Question: How did the binding signal turn out when “GATGATTGTTCTCCCAGCTGATGAATTTGTTTCGTCGAGTAAACAAATTTTCCTAATCTTTCTGTTCAAGCGCCATCTAC” was run?
Answer: 1.3 RPM ratio (pull-down/input)

Question: With “GATGATTGTTCTCCCAGCTGATGAATTTTTTTGATCGAGTAAACAAATTTTCCTAATCTTTCTGTTCAAGCGCCATCTAC” as the sequence, how does the binding signal read?
Answer: 0.955 RPM ratio (pull-down/input)

Question: With “GATGATTGTTCTCCCAGCTGATGAATTCGTCAGTTCGAGTAAACAAATTTTCCTAATCTTTCTGTTCAAGCGCCATCTAC” as the sequence, how does the binding signal read?
Answer: 0.905 RPM ratio (pull-down/input)

Question: With “GATGATTGTTCTCCCAGCTGATGAATTAATTTCCTCGAGTAAACAAATTTTCCTAATCTTTCTGTTCAAGCGCCATCTAC” as the sequence, how does the binding signal read?
Answer: 0.884 RPM ratio (pull-down/input)

Question: For “GATGATTGTTCTCCCAGCTGATGAATTTACCTCCTCGAGTAAACAAATTTTCCTAATCTTTCTGTTCAAGCGCCATCTAC”, which binding signal is on record?
Answer: 1.07 RPM ratio (pull-down/input)

Question: How did the binding signal turn out when “GATGATTGTTCTCCCAGCTGATGAATTTTCACATTCGAGTAAACAAATTTTCCTAATCTTTCTGTTCAAGCGCCATCTAC” was run?
Answer: 0.987 RPM ratio (pull-down/input)

Question: Which binding signal does the source give for “GATGATTGTTCTCCCAGCTGATGAATTATTACTATCGAGTAAACAAATTTTCCTAATCTTTCTGTTCAAGCGCCATCTAC” here?
Answer: 1.21 RPM ratio (pull-down/input)

Question: “GATGATTGTTCTCCCAGCTGATGAATTTATTTTGTCGAGTAAACAAATTTTCCTAATCTTTCTGTTCAAGCGCCATCTAC” was tested. Which binding signal did it give?
Answer: 1.62 RPM ratio (pull-down/input)

Question: How did the binding signal turn out when “GATGATTGTTCTCCCAGCTGATGAATTTATCTGATCGAGTAAACAAATTTTCCTAATCTTTCTGTTCAAGCGCCATCTAC” was run?
Answer: 1.07 RPM ratio (pull-down/input)

Question: With “GATGATTGTTCTCCCAGCTGATGAATTTGGTGTTTCGAGTAAACAAATTTTCCTAATCTTTCTGTTCAAGCGCCATCTAC” as the sequence, how does the binding signal read?
Answer: 1.12 RPM ratio (pull-down/input)

Question: With “GATGATTGTTCTCCCAGCTGATGAATTGCCTAGTTCGAGTAAACAAATTTTCCTAATCTTTCTGTTCAAGCGCCATCTAC” as the sequence, how does the binding signal read?
Answer: 0.959 RPM ratio (pull-down/input)

Question: How did the binding signal turn out when “GATGATTGTTCTCCCAGCTGATGAATTGGTGGTGTCGAGTAAACAAATTTTCCTAATCTTTCTGTTCAAGCGCCATCTAC” was run?
Answer: 0.948 RPM ratio (pull-down/input)

Question: For “GATGATTGTTCTCCCAGCTGATGAATTGTTGTTTTCGAGTAAACAAATTTTCCTAATCTTTCTGTTCAAGCGCCATCTAC”, which binding signal is on record?
Answer: 3.52 RPM ratio (pull-down/input)

Question: For “GATGATTGTTCTCCCAGCTGATGAATTTTTAGTATCGAGTAAACAAATTTTCCTAATCTTTCTGTTCAAGCGCCATCTAC”, which binding signal is on record?
Answer: 1.02 RPM ratio (pull-down/input)

Question: For “GATGATTGTTCTCCCAGCTGATGAATTCTCCCAATCGAGTAAACAAATTTTCCTAATCTTTCTGTTCAAGCGCCATCTAC”, which binding signal is on record?
Answer: 0.958 RPM ratio (pull-down/input)

Question: How did the binding signal turn out when “GATGATTGTTCTCCCAGCTGATGAATTGAGGTCCTCGAGTAAACAAATTTTCCTAATCTTTCTGTTCAAGCGCCATCTAC” was run?
Answer: 0.772 RPM ratio (pull-down/input)

Question: Which binding signal does the source give for “GATGATTGTTCTCCCAGCTGATGAATTGGCACAATCGAGTAAACAAATTTTCCTAATCTTTCTGTTCAAGCGCCATCTAC” here?
Answer: 1.34 RPM ratio (pull-down/input)

Question: How did the binding signal turn out when “GATGATTGTTCTCCCAGCTGATGAATTATCGGCTTCGAGTAAACAAATTTTCCTAATCTTTCTGTTCAAGCGCCATCTAC” was run?
Answer: 0.859 RPM ratio (pull-down/input)

Question: Which binding signal does the source give for “GATGATTGTTCTCCCAGCTGATGAATTTTACGTTTCGAGTAAACAAATTTTCCTAATCTTTCTGTTCAAGCGCCATCTAC” here?
Answer: 0.852 RPM ratio (pull-down/input)

Question: With “GATGATTGTTCTCCCAGCTGATGAATTGCTCGAGTCGAGTAAACAAATTTTCCTAATCTTTCTGTTCAAGCGCCATCTAC” as the sequence, how does the binding signal read?
Answer: 0.899 RPM ratio (pull-down/input)

Question: How did the binding signal turn out when “GATGATTGTTCTCCCAGCTGATGAATTACCCGGTTCGAGTAAACAAATTTTCCTAATCTTTCTGTTCAAGCGCCATCTAC” was run?
Answer: 0.848 RPM ratio (pull-down/input)

Question: How did the binding signal turn out when “GATGATTGTTCTCCCAGCTGATGAATTAAGATCTTCGAGTAAACAAATTTTCCTAATCTTTCTGTTCAAGCGCCATCTAC” was run?
Answer: 0.868 RPM ratio (pull-down/input)

Question: For “GATGATTGTTCTCCCAGCTGATGAATTTATTTACTCGAGTAAACAAATTTTCCTAATCTTTCTGTTCAAGCGCCATCTAC”, which binding signal is on record?
Answer: 2.5 RPM ratio (pull-down/input)
